High-throughput results: PubChem, several laboratories
KKLEB tox = cytotoxicity in KKLEB CF airway cells, primary screen, cytotoxicity control for CF NF-kB inhibitor project, cell-based, uHTS, fluorescence assay plates. KKLEB CF airway cells viability, ATPlite luminescence, overnight; active compounds read low; cells stimulated with P. aeruginosa culture filtrate. activity change (cytotoxicity), % at 5 µM. 360,000 tested, 0.36% active. AID 602141, 2011;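 active = corrected activity change at or below -50% at 5 µM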
CF NFkB block = inhibitors of PAF-induced NF-kB signaling, primary screen, cell-based, GFP fluorescence, uHTS | KKLEB NF-kB-GFP reporter, GFP fluorescence overnight | 360,000 tested, 0.86% active | inhibition, % at 5 µM;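 active = at least 50% inhibition at 5 µM, scaled per plate between neutral and stimulator controls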;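 also: PAF is a Pseudomonas aeruginosa culture filtrate used as stimulus; plate controls were PAF-stimulated DMSO wells for no effect and unstimulated DMSO wells for full effect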
LGR2 antag = inhibitors of bursicon-induced LGR2 CRE-luciferase signal, primary screen, cell-based, HEK293, CRE-luciferase reporter, bursicon stimulation | bursicon-stimulated, 4 h | inhibition, % at 9.99 µM | 380,000 tested, 0.35% active;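 active = drop in luminescence signal, shown as inhibition above about 50% in the replicate tests, limit read from the data, passing the limit was not always enough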;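 also: agonist challenge used bursicon conditioned medium at about half maximal strength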
Peg3 prom inh = Peg3 promoter-driven luciferase inhibitors, primary screen, cell-based, HeLa, luciferase luminescence; HeLa PEG-Prom luciferase reporter, overnight; inhibition, % at 20 µM; 360,000 tested, 1.7% active; AID 588405, 2011;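 active = inhibition of at least 50% at 20 µM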
HSP90 inh = HSP90 inhibitors, primary screen, cell lysate, luminescence. AID 1789, 2009. Heat shock protein HSP 90 (rabbit reticulocyte lysate; luciferase refolding). 290,000 tested, 0.91% active. Rabbit reticulocyte lysate, luciferase refolding luminescence, 3 h. inhibition, % at 5.6 µM;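 active = inhibition above the screen-wide mean plus 3 SD, computed separately per campaign, cut at about 16% in these data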;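 also: 0% = DMSO wells and 100% = 60 µM geldanamycin wells; inhibitors lower the luminescence because luciferase stays unfolded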
Mdm2 MdmX PPI = inhibitors of human Mdm2-MdmX association, primary screen, cell-based, luminescence, split luciferase, SaOS-2, uHTS; SaOS-2 split-luciferase Mdm2/MdmX complementation; inhibition, % at 8 µM; 330,000 tested, 3% active; AID 485346, 2010;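 active = inhibition of at least 50% at 8 µM in the primary screen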
Target sequence (O15151 whole entry, looked up): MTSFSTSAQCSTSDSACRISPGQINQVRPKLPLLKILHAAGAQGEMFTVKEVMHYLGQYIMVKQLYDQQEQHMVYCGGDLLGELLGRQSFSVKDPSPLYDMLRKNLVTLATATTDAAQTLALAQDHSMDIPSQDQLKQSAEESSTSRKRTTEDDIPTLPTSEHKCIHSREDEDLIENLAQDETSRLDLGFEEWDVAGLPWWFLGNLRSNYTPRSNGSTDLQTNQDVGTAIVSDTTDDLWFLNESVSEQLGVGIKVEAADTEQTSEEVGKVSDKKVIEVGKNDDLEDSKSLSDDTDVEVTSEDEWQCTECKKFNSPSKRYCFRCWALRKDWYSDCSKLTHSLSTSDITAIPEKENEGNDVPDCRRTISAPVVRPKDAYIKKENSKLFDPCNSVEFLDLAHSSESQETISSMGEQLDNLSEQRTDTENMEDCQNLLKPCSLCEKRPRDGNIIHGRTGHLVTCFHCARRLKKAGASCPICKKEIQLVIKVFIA
Target sequence (Q00987 whole entry, looked up): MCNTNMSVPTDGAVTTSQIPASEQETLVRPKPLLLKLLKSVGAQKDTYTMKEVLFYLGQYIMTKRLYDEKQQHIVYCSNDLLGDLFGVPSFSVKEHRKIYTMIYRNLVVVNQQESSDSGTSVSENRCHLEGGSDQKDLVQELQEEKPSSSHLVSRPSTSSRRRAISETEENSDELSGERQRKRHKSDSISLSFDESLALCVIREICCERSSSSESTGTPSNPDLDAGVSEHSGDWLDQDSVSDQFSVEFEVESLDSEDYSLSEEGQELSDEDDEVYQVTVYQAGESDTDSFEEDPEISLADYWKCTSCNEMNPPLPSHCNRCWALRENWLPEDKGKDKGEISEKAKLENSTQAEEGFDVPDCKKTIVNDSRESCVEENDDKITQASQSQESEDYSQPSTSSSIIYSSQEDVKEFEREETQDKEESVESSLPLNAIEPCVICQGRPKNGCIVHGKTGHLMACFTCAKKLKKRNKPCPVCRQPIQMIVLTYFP
An asterisk follows results filed as active; / = not tested or not shown. Hits are enriched below; roughly 3.6% of the tested compounds scored in any of these assays.

SMILES	KKLEB tox	CF NFkB block	LGR2 antag	Peg3 prom inh	HSP90 inh	Mdm2 MdmX PPI
CCOc1ccc(NC(=O)CN2C(=O)/C(=C3\SC(=S)N(C4CCS(=O)(=O)C4)C3=O)c3ccccc32)cc1 (configuration not stated)	-2	-22	3	-5	20*	/
CCN1CCN(C(=O)C(=O)c2cn(CC(=O)N(CC)CC)c3ccccc23)CC1	-7	6	-6	63*	1	14
C[C@H]1CCCCO[C@@H](CN(C)S(=O)(=O)c2cccs2)[C@@H](C)CN([C@@H](C)CO)C(=O)c2cc(NC(=O)C3CCCCC3)ccc2O1	/	/	13	/	/	/
CCCCC(=O)Nc1ccc(C(=O)NNC(=O)CCc2ccccc2)cc1	-5	4	4	25	1	-27
CC(C)C(=O)Nc1ccc2c(c1)C(=O)N(C)[C@@H]1CC[C@H](CC(=O)NCc3ccc(F)cc3)O[C@@H]1CO2	/	/	-1	/	/	/
COC(=O)c1ccccc1NC(=O)CSCC(=O)Nc1ccccc1	-69*	-4	/	11	0	12
C[C@@H]1CN([C@H](C)CO)S(=O)(=O)c2ccc(C#Cc3ccccc3F)cc2O[C@H]1CN(C)C(=O)c1ccc2c(c1)OCO2	1	12	2	56*	/	/
O=C(CCl)N1CCN(S(=O)(=O)c2ccc3ccccc3c2)CC1	-19	-20	20	110*	2	49
Cc1nn(-c2ccc(F)cc2)c2nc(N)c(C#N)c(-c3cccs3)c12	-15	14	/	84*	4	41
CN(CC(=O)Nc1cccc(F)c1)C(=O)c1cc(-c2cccs2)nn1-c1ccccc1	4	-6	9	56*	/	0
CCN1/C(=C/c2cc[n+](C)cc2)C=Cc2cc(C)ccc21	1	-46	24	61*	-2	/
N#C[C@@H]1[C@H](c2ccccc2C2=CCCCC2)[C@H](CO)N1C(=O)Nc1ccccc1F	/	/	15	/	/	/
O=C(Nc1nc2cc3c(cc2s1)OCCO3)c1ccc([N+](=O)[O-])o1	-44	83*	-54	49	10	-22
O=C(NC(c1ccc(Cl)cc1)c1ccccn1)C1CCN(CCOc2ccc(Cl)cc2Cl)CC1 (configuration not stated)	-14	9	-6	100*	/	/
COc1ccc(S(=O)(=O)Nc2cccc3c2O[C@@H](CN(C)S(=O)(=O)c2ccc(F)cc2)[C@@H](C)CN([C@H](C)CO)C3=O)cc1	/	/	-21	/	/	/
CCOC(=O)c1cnc(SC2CC(=O)N(c3ccccc3)C2=O)nc1N (configuration not stated)	7	-2	-6	4	1	13
CCCCN(CC)C(=S)Nc1ccc2nc(N3CCN(C)CC3)cc(C)c2c1	-9	0	-9	-22	28*	40
C[C@H](CO)N1C[C@H](C)[C@@H](CN(C)C(=O)Cc2ccccc2)OCCCC[C@H](C)Oc2ccc(NC(=O)c3ccccc3)cc2C1=O	/	/	14	/	/	/
Cc1ccc(NC2=Nc3ccccc3N3C2=Nc2c(c(C)nn2-c2ccccc2)C3c2ccc(O)c(O)c2)cc1 (configuration not stated)	16	-36	/	88*	-1	/
C[C@@H]1CN([C@@H](C)CO)C(=O)c2cc(-c3ccccc3)cnc2O[C@H]1CN(C)Cc1ccc(C(=O)O)cc1	/	/	1	/	/	/
CCCC(=O)O[C@]1(C(=O)COC(C)=O)CC[C@H]2[C@@H]3C[C@H](F)C4=CC(=O)C=C[C@]4(C)[C@@]3(F)[C@@H](O)C[C@@]21C	-14	63*	6	-4	-2	21
COCC(=O)Nc1ccc2c(c1)OC[C@H](C)NC[C@H](C)[C@@H](OC)CN(C)C2=O	/	/	14	/	/	/
Cc1cccnc1C(NC(=O)C1CCN(CCCc2ccccc2)CC1)c1ccc(Cl)cc1 (configuration not stated)	-27	31	-1	13	/	/
Cc1nc2ccccc2c2oc(C(=O)Nc3ccc(C(C)C)cc3)cc12	-9	13	12	-4	0	35
O=C1/C(=C\c2cccc([N+](=O)[O-])c2O)SC(=S)N1Cc1ccccc1	-6	27	7	56*	-3	/
N/C(=N\c1nc2ccccc2o1)NC(=O)c1ccccc1NC(=O)c1ccccc1	10	-22	/	12	1	22
